# Experimental data taken from article PMC7862700, “An all-to-all approach to the identification of sequence-specific readers for epigenetic DNA modifications on cytosine”.
# What was measured:
# Assay in all cases: DAPPL (digital affinity profiling via proximity ligation, sequencing); 10 mM Tris-HCl pH 7.5, 50 mM NaCl, 1 mM DTT, 4% glycerol, room temperature, 30 min; GST-TFs on glutathione beads, 16-mer random dsDNA library, 0.1% formaldehyde crosslink after washing; high values mean tight binding
# Settings in all cases: protein: recombinant; tags: N-terminal GST; dsDNA, one strand shown
# [1] = biological target: T1, ELK1 (Homo sapiens, UniProt P19419 1-428)
# T1 sequence: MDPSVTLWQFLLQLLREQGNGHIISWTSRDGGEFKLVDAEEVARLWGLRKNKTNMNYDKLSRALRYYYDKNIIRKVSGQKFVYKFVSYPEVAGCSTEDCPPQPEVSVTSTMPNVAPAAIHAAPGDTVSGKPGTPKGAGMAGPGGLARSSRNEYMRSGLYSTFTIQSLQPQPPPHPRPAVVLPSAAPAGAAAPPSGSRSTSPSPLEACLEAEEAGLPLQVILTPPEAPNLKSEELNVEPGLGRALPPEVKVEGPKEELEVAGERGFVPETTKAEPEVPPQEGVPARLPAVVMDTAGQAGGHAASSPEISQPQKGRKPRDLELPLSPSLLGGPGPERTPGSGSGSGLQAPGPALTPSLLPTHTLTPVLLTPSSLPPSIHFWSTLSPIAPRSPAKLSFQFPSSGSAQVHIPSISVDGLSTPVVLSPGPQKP
# Summary of the method: (§1)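 GST fusions of human transcription factors were expressed in yeast and captured with glutathione beads. Once given DNA barcodes and pooled alongside a tag-only sample, they were incubated for 30 min at room temperature with 200 nmole of a random double-stranded 16-mer DNA library in Tris/NaCl/DTT/glycerol buffer, then washed, crosslinked (0.1% formaldehyde), proximity-ligated, PCR-amplified and sequenced on an Illumina NextSeq500. The binding signal of each hexamer is its read frequency for a factor divided by its frequency for the tag-only sample.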
# [2] = biological target: T2, GABPA (Homo sapiens, UniProt Q06546 1-454)
# T2 sequence: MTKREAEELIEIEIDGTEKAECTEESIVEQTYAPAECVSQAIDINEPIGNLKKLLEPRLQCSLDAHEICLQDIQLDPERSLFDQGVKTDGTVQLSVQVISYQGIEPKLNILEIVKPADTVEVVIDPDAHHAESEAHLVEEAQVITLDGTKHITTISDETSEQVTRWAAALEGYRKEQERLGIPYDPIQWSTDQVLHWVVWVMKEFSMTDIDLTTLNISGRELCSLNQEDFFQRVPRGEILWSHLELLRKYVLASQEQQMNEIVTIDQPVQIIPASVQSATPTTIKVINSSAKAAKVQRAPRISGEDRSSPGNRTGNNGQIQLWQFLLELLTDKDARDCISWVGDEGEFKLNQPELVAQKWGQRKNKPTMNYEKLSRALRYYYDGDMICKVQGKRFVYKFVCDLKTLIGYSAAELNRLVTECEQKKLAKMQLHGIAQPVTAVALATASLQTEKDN
# Summary of the method: as §1
# [3] = biological target: T3, ERG (Homo sapiens, UniProt P11308 1-479)
# T3 sequence: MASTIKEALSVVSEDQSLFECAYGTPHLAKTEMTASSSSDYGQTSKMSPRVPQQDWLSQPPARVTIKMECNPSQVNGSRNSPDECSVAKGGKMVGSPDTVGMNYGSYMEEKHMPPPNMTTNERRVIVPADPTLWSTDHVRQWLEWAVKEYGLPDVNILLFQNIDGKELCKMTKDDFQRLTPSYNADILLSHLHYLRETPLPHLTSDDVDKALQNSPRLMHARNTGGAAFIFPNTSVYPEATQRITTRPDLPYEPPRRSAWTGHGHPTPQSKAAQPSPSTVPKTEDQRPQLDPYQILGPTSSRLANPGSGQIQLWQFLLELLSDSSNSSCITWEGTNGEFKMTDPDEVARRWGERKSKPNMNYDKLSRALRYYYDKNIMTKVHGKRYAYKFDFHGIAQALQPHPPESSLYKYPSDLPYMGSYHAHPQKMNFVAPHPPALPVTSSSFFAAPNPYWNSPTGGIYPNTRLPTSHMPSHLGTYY
# Summary of the method: as §1
# [4] = biological target: ELF1 (Homo sapiens, UniProt P32519 1-619)
# ELF1, sequence (P32519 whole entry): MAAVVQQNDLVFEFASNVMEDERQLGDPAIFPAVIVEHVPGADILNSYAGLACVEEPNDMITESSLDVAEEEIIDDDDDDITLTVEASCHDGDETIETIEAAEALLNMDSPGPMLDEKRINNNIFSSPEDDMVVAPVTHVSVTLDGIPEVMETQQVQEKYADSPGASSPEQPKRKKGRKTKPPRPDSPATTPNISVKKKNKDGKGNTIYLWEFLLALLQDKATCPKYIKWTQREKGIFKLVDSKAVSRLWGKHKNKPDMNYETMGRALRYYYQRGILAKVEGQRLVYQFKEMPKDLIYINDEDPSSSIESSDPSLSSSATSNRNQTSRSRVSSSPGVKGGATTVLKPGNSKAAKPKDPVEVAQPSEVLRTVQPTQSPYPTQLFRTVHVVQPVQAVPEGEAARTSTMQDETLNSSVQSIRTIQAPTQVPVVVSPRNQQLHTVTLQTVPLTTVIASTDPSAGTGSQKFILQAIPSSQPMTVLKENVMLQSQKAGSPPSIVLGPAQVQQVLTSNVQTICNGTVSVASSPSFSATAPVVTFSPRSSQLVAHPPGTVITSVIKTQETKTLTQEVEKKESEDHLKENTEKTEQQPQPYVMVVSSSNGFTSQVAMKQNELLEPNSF
# Summary of the method: as §1
# [5] = biological target: T4, EHF (Homo sapiens, UniProt Q9NZC4 1-300)
# T4 sequence: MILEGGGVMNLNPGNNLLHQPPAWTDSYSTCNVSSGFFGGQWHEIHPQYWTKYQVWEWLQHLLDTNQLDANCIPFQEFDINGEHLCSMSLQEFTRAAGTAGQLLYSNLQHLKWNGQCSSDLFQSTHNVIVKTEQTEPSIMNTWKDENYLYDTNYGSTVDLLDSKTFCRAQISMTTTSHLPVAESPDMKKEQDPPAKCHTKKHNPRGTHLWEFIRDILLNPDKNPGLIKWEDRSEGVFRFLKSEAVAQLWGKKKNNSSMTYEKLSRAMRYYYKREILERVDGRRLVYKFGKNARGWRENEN
# Summary of the method: as §1
# [6] = biological target: SPIB (Homo sapiens, UniProt Q01892 1-262)
# SPIB, sequence (Q01892 whole entry): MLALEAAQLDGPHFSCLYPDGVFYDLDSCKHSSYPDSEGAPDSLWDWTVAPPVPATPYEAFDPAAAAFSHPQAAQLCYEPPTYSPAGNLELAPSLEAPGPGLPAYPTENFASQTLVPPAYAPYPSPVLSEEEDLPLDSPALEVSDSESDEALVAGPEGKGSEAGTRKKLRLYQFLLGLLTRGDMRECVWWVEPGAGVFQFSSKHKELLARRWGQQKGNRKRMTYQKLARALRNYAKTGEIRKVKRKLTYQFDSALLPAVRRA
# Summary of the method: as §1
# [7] = biological target: T5, ELK3 (Homo sapiens, UniProt P41970 1-407)
# T5 sequence: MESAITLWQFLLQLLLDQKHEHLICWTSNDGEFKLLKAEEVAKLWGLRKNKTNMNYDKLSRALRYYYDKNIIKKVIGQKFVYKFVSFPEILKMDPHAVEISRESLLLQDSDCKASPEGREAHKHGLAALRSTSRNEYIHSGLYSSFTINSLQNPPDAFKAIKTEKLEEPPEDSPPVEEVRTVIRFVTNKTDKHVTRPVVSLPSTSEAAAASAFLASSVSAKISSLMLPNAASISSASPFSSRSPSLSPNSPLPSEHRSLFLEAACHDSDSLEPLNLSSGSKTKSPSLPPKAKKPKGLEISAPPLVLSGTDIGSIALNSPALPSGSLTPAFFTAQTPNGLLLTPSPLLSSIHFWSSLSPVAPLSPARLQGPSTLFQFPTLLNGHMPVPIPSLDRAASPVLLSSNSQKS
# Summary of the method: as §1
# [8] = biological target: ETV5 (Homo sapiens, UniProt P41161 1-510)
# ETV5, sequence (P41161 whole entry): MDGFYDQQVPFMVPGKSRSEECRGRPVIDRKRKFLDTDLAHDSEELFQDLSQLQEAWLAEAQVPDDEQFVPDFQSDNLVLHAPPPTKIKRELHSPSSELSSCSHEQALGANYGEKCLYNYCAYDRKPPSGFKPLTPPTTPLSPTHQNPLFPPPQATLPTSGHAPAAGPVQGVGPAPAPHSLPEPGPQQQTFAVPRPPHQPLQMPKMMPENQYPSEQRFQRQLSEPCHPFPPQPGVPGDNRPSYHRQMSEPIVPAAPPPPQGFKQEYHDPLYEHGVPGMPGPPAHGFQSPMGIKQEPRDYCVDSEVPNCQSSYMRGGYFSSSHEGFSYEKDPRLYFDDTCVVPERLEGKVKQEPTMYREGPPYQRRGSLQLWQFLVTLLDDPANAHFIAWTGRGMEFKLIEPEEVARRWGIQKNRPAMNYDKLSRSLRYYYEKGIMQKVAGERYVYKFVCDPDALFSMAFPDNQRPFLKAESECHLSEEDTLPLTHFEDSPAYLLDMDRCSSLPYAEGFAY
# Summary of the method: as §1
# [9] = biological target: T6, SPIC (Homo sapiens, UniProt Q8N5J4 1-248)
# T6 sequence: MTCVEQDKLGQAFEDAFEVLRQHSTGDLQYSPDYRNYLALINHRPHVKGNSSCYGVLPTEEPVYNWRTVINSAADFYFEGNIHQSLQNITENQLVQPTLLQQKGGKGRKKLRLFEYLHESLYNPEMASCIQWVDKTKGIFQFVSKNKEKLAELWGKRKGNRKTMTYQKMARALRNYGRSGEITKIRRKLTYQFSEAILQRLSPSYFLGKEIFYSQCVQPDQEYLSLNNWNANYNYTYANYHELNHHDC
# Summary of the method: as §1
# [10] = biological target: ELF4 (Homo sapiens, UniProt Q99607 1-663)
# ELF4, sequence (Q99607 whole entry): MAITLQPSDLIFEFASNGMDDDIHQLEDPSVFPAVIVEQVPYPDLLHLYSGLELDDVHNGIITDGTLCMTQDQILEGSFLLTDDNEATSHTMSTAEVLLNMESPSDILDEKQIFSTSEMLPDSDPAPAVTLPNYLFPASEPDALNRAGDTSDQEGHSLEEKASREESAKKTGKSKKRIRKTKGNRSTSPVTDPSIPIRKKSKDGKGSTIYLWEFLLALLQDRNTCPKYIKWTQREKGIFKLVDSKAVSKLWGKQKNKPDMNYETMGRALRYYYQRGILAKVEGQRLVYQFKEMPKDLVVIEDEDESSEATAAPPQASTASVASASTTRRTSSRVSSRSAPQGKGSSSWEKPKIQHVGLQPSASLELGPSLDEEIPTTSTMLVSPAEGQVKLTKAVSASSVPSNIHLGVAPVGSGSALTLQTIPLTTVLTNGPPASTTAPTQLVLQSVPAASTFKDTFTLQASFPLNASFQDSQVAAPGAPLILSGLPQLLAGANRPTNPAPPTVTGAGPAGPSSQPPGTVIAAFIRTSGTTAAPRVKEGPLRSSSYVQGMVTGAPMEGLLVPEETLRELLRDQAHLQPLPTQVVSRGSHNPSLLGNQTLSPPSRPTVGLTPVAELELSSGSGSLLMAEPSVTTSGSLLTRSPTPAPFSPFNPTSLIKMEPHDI
# Summary of the method: as §1
# [11] = biological target: T7, ELF3 (Homo sapiens, UniProt P78545 1-371)
# T7 sequence: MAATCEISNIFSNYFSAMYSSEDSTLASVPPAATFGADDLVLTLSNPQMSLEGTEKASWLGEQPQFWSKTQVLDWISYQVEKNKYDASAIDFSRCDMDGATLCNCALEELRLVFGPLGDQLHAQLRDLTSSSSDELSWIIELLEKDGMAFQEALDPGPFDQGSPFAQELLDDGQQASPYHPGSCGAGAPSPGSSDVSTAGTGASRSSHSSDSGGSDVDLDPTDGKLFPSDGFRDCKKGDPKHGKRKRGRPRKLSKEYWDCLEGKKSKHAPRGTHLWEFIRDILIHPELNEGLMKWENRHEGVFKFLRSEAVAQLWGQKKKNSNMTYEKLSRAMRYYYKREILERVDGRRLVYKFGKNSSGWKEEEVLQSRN
# Summary of the method: as §1
# [12] = biological target: ETV1 (Homo sapiens, UniProt P50549 1-477)
# ETV1, sequence (P50549 whole entry): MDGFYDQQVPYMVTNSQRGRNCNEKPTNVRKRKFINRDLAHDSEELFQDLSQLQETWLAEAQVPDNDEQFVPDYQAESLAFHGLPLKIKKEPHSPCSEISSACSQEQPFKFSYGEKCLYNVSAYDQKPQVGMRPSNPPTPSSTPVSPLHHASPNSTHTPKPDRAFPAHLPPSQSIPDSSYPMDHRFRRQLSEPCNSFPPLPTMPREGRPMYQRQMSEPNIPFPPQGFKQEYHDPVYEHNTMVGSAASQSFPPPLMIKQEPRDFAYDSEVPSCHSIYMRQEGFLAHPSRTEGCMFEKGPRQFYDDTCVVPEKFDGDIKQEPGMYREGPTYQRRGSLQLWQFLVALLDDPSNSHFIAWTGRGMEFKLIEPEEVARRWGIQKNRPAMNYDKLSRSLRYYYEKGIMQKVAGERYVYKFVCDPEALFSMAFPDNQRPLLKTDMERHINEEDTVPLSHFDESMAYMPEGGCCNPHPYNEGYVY
# Summary of the method: as §1
# [13] = biological target: T8, ERF (Homo sapiens, UniProt P50548 1-548)
# T8 sequence: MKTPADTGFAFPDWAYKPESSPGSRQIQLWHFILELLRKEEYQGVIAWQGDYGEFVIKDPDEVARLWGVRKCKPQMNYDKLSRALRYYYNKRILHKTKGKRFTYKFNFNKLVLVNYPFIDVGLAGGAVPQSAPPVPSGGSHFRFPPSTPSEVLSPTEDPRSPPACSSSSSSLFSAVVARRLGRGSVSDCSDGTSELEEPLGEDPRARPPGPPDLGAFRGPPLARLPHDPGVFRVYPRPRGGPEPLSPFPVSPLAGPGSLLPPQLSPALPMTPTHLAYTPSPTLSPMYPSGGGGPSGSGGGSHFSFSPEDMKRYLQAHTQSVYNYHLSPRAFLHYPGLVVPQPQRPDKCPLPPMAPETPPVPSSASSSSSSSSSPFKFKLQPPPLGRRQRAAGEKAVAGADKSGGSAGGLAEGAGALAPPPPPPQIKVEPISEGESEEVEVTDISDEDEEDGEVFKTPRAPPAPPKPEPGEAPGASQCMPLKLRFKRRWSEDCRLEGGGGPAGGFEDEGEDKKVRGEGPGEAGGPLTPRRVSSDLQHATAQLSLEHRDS
# Summary of the method: as §1
# [14] = biological target: T9, ETV3L (Homo sapiens, UniProt Q6ZN32 1-361)
# T9 sequence: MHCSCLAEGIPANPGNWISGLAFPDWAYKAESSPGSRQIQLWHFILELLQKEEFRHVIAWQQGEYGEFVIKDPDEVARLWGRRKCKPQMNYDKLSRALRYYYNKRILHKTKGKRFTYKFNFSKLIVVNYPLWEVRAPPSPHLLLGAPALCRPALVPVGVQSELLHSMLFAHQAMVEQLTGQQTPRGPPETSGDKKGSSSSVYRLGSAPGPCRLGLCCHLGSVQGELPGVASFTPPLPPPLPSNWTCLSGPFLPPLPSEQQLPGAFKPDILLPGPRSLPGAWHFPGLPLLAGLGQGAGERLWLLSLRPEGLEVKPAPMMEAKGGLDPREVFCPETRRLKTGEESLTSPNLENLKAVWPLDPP
# Summary of the method: as §1
# [15] = biological target: T10, SPDEF (Homo sapiens, UniProt O95238 1-335)
# T10 sequence: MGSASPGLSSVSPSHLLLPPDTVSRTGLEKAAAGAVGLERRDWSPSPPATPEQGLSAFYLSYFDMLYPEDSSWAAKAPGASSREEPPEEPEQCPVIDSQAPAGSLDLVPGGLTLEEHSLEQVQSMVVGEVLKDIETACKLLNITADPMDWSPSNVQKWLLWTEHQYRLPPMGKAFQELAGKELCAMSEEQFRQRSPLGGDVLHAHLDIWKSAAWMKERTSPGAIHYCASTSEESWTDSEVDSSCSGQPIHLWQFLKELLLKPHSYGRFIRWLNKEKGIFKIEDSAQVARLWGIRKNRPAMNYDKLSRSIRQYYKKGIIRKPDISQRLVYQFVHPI
# Summary of the method: as §1
# [16] = biological target: T11, ETV7 (Homo sapiens, UniProt Q9Y603 1-341)
# T11 sequence: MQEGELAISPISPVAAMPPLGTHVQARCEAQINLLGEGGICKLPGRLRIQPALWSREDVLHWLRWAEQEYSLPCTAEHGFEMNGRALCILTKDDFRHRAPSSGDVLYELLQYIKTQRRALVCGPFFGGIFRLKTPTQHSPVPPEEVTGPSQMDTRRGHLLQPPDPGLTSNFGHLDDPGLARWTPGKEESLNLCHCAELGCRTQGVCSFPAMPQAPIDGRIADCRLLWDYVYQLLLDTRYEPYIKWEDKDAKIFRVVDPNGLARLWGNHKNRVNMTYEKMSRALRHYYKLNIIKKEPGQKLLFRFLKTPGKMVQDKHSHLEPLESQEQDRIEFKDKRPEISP
# Summary of the method: as §1
# [17] = biological target: T12, ETV3 (Homo sapiens, UniProt P41162-2 1-143)
# T12 sequence: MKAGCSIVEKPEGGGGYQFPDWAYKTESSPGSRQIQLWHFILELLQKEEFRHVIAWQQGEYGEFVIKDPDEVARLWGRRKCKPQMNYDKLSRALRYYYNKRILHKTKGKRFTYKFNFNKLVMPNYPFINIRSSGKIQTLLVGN
# Summary of the method: as §1
sequence,measurement,setting,value
AGTCCC,binding signal,[1],"1.06 fold enrichment (6-mer frequency, TF over GST control)"
same,binding signal,[2],"1.03 fold enrichment (6-mer frequency, TF over GST control)"
same,binding signal,[3],"1.07 fold enrichment (6-mer frequency, TF over GST control)"
same,binding signal,[4],"1.08 fold enrichment (6-mer frequency, TF over GST control)"
same,binding signal,[5],"1.01 fold enrichment (6-mer frequency, TF over GST control)"
same,binding signal,[6],"1.03 fold enrichment (6-mer frequency, TF over GST control)"
same,binding signal,[7],"1.01 fold enrichment (6-mer frequency, TF over GST control)"
same,binding signal,[8],"1.04 fold enrichment (6-mer frequency, TF over GST control)"
same,binding signal,[9],"1.06 fold enrichment (6-mer frequency, TF over GST control)"
same,binding signal,[10],"1.06 fold enrichment (6-mer frequency, TF over GST control)"
same,binding signal,[11],"1.11 fold enrichment (6-mer frequency, TF over GST control)"
same,binding signal,[12],"1.11 fold enrichment (6-mer frequency, TF over GST control)"
same,binding signal,[13],"1.17 fold enrichment (6-mer frequency, TF over GST control)"
same,binding signal,[14],"1.04 fold enrichment (6-mer frequency, TF over GST control)"
same,binding signal,[15],"1.03 fold enrichment (6-mer frequency, TF over GST control)"
same,binding signal,[16],"1.07 fold enrichment (6-mer frequency, TF over GST control)"
same,binding signal,[17],"1.06 fold enrichment (6-mer frequency, TF over GST control)"
